According to PubChem BioAssay (Tox21):
Results filed as inconclusive are left out. Values without a mark were called inactive. Calls follow the shape of the dose curve; as a rule, active = well fitted cell-killing curve with a large enough effect in the repeat runs; inconclusive = weak or mixed curves, or effect the other way; inactive = no such curve, though single readings can be large or run the other way.

assay: qHTS assay to identify small molecule agonists of the farnesoid-X-receptor (FXR) signaling pathway - cell viability counter screen (AID 743218); details: FXR-bla HEK293T viability, CellTiter-Glo luminescence, 16 h; series mostly up to 62.6 µM; viability change, negative = cytotoxic: at the top concentration; also: nearly all actives have a fitted effect of over 45% in size
Excerpt: U.S. Tox21 Program National Center for Advancing Translational Sciences [NCATS] NIH Chemical Genomics Center [NCGC] U.S. Environmental Protection Agency [EPA] National Institutes of Environmental Health Sciences [NIEHS] National Toxicology Program [NTP] U.S. Food and Drug Administration [FDA] Tox21 Assay Overview: The farnesoid-X-receptor (FXR), a nuclear hormone receptor, is highly expressed in liver, intestine, kidney and adrenal cortex. Natural ligands of FXR are the bile acids (Cholic acid, Chenodeoxy cholic acid etc). FXR is an important regulator of diverse metabolic pathways, including the bile acid homeostasis, lipid and glucose metabolisms. FXR regulates the expression of target genes by binding either as a monomer or as a heterodimer with the retinoid X receptor (RXR). Numerous studies have reported that FXR exerts protective function during cholestasis, diabetes, liver regeneration, and cancer. To identify compounds that activate FXR signaling, GeneBLAzer FXR-UAS-bla HEK 293T cell line (Invitrogen, Carlsbad, CA) containing a beta-lactamase reporter gene under the control of a UAS response element was used to screen the Tox21 10K compound library. The cytotoxicity of the Tox21 compound library against the FXR-bla cell line was tested in parallel by measuring the cell viability using CellTiter-Glo assay in the same wells.
Tox21 Assay Protocol Summary: FXR-bla cells were dispensed at 5000 cells/5uL/well in 1536-well black wall/clear bottom plates using a Multidrop Combi (Thermo Fisher Scientific, Waltham, MA) dispenser. After the assay plates were incubated at 37 C and 5% CO2 for 5 h, 23 nL of compounds dissolved in DMSO, positive controls or DMSO only was transferred to the assay plate by a Pintool station (Kalypsys, San Diego, CA). The assay plates were incubated at 37C for 16 h. After 1 uL of LiveBLAzerTM B/G FRET substrate was added using a Bioraptr Flying Reagent Dispenser (FRD) workstation (Beckman Coulter, Indianapolis, IN), the plates were incubated at room temperature for 2 h, and fluorescence intensity was measured by an Envision plate reader (PerkinElmer, Shelton, CT). For cell viability readout that measures cytotoxicity, 4uL/well of CellTiter-Glo reagent was added into the assay plates using a Bioraptr FRD. After 30 min incubation at room temperature, the luminescence intensity in the plates was measured using a ViewLux plate reader (PerkinElmer).
% is scaled to controls: 0 for no effect and ±100 for the full control effect.

Structure (SMILES) | viability change, negative = cytotoxic
Cc1c(N)cccc1Cl | -1.56%
CC1(C)CC(OC(=O)CCCCCCCCC(=O)OC2CC(C)(C)NC(C)(C)C2)CC(C)(C)N1 | -19.1% [at 29.1 µM]
CC(=O)OC1CCCCC1C(C)(C)C (stereo not given) | 6.06%
C[C@H]1[C@@H](c2ccccc2)NC(=O)N1C | -9.65% [at 81.1 µM]
CCCSSCCC | 6.17%
COc1cc(OC)nc(O[C@H](C(=O)O)C(OC)(c2ccccc2)c2ccccc2)n1 | -12%
COCCc1ccccn1 | 9.16%
Cc1ccc2c(c1)C(=O)c1ccccc1C2=O | 10.4%
CCCc1ccc(O)cc1 | -5.56%
CO[Si](CCCn1c(=O)n(CCC[Si](OC)(OC)OC)c(=O)n(CCC[Si](OC)(OC)OC)c1=O)(OC)OC | 2.35%
Cn1nnc2c(C(N)=O)ncn2c1=O | 7.59%
OC1(c2ccc(Cl)cc2)CCNCC1 | -11.1%
CCCCOC(=O)[C@H](C)O | -7.25%
COC(=O)c1cc(Cl)cc(Cl)c1 | -0.805%
CCC/C=C(\C=O)CC | -20.1%
CC(C)=CCC[C@@](C)(O)[C@H]1CC=C(C)CC1 | 1.2%
CN(C)CCCCl | -0.702% [at 81.1 µM]
OC[C@H]1O[C@@H](O[C@@H]2[C@@H](CO)O[C@](O)(CO)[C@H]2O)[C@H](O)[C@@H](O)[C@H]1O | 7.09%
CN1C[C@@H]2C[C@H]1CN2c1cc2c(cc1F)c(=O)c(C(=O)O)cn2C1CC1 | -3.63% [at 29.1 µM]
Cc1c(C(=O)c2c[nH]n(C)c2=O)ccc(S(C)(=O)=O)c1C1=NOCC1 | 2.31% [at 29.1 µM]

Structure (SMILES) | viability change, negative = cytotoxic
COc1nc(N)nc2nc[nH]c12 | -7.19%
CN(C)CCN(C)CCO | -7.82%
NCCOCCN | -7.75%
COC(=O)/C=C\C(=O)O | 1.32%
COS(=O)(=O)O | 22.4%
CO/N=C(/C(=O)N[C@@H]1C(=O)N2C(C(=O)[O-])=C(C[n+]3ccn4ncccc43)CS[C@H]12)c1nsc(N)n1 | 14.2%
CCCCOCCOC(=O)COc1ccc(Cl)cc1Cl | 5.19%
CC(=O)CCC1=C(C)CCCC1(C)C | -7.81%
CN(C)CC/C=C1/c2ccccc2COc2ccc(CC(=O)O)cc21 | -3.5%
[O]=[Mo](=[O])=[O] | -6.87% [at 29.1 µM]
CCOc1cccc(N)c1 | 6.76%
CN(C)CCCO[C@@H]1[C@H]2OC(C)(C)O[C@H]2O[C@@H]1C(O)CO (stereo not given in full) | 28.4%
Cn1c(=O)c2c(ncn2CCO)n(C)c1=O | -0.248%
CC1c2ccccc2CN1NC(=O)c1ccc(Cl)c(S(N)(=O)=O)c1 (stereo not given) | 15.5%
CCCCCCCCCOC(=O)c1ccccc1C(=O)OCCCCCCCCC | 2.89%
CC(C)C[C@@H]1[C@H](c2ccccc2)OC(=O)N1CCCN1CCCCCC1 | -7.86%
CCCCCC(C)O (stereo not given) | -8.15%
CCOC(=O)CC1(C)OCC(C)O1 (stereo not given) | -1.44%
CC1CC(=O)CC(C)(C)C1 (stereo not given) | 50.5%
COc1c2occc2c(OC)c2c(=O)cc(C)oc12 | -8.51%
